Most compounds without a hit are left out; they make up all but 4.2% or so of the library.
hcDAF-12 act – activators of H. contortus DAF-12 nuclear receptor; HEK293 hcDAF-12 lit1-tk-luc reporter, luminescence; 0% DMSO, 100% Δ7-dafachronic acid; activation, % at 6.8 µM; 370,000 tested, 1.4% active; AID 652067;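 active = activation above the mean of all tested compounds plus 3 SD, cut at about 5.5% in these data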
DAX1 inh – inhibitors of DAX1 repression of SF-1 activated StAR promoter; HEK293T StAR-luciferase reporter, SF-1/DAX-1 repression relief; inhibition, % at 6.8 µM; AID 652010; 370,000 tested, 1.1% active;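 active = inhibition above the mean over all tested compounds plus 3 SD, cut at about 3.6% in these data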;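 also: higher inhibition means more luminescence from relief of DAX-1 repression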
ssDAF12 agonist – S. stercoralis DAF-12 activation, primary screen; HEK293 ssDAF-12/GRIP1 lit1-tk-luc reporter, luminescence; % of 3 µM dafachronic acid response; activation, % at 6.8 µM; 370,000 tested, 1% active; AID 652126;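 active = activation above the mean over all tested compounds plus 3 SD, cut at about 0.9% in these data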
Wnt act – Wnt/beta-catenin pathway activation; Wnt/beta-catenin reporter cell assay, activator, plate reader; activation, % at 9.35 µM; 300,000 tested, 1.2% active; AID 743398; in the data active = activation above about 30%, passing the limit was not always enough; inconclusive = no clear call, values can overlap the other calls
hgDAF12 agonist – agonists of H. glycines DAF-12 nuclear receptor; HEK293 GAL4-hgDAF12 UAS-luciferase reporter, agonist luminescence; normalized to butyrate control; activation, % at 6.8 µM; 370,000 tested, 1.8% active; AID 687014;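 active = activation above a cutoff set at the mean of all screened compounds plus 3 SD, cut at about 10% in these data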
esBAF inh – SWI/SNF esBAF complex inhibition | reporter increase, % at 12.5 µM | mouse ES cells, Bmi1-luciferase knock-in reporter, 24 h; 100% = twice the neutral-well signal | 350,000 tested, 2% active; in the data active = activation above about 40%; inconclusive = no clear call, values can overlap the other calls;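 also: a rise in the Bmi1 reporter signal indicates esBAF inhibition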
hgDAF12 ag – hgDAF-12 agonism, confirmation assay; shares compounds with hgDAF12 agonist; HEK293 GAL4-hgDAF12 luciferase reporter, agonist mode; percent of butyrate response; activation, % at 6.8 µM; 3,300 tested, 80% active; AID 743050;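 active = mean activation over triplicate wells above the hit cutoff derived from the earlier primary screen, cut at about 11% in these data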
LXRb DAF12 ctr – activates human LXR-beta, counter-screen for DAF-12 agonists. AID 743051. shares compounds with hgDAF12 agonist. 3,300 tested, under 10 active. HEK293 Gal4-LXR luciferase reporter, 24 h. activation, % at 6.8 µM;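 active = mean activation of the triplicate above a set limit carried over from the primary screen, none filed active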
Target sequence (P55055 whole entry, looked up, the tested form may be a part): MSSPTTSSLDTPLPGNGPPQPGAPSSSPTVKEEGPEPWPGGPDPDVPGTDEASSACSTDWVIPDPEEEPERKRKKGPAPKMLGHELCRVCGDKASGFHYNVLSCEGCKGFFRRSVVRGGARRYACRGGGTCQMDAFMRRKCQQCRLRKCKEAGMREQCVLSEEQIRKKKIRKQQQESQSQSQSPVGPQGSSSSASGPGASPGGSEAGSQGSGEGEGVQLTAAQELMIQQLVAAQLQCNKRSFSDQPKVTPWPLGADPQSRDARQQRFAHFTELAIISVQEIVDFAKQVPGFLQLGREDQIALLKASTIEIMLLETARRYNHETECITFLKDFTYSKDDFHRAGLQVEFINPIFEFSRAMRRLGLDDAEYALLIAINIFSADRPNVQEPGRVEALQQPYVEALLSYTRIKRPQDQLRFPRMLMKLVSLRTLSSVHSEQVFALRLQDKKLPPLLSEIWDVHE
Hits are given with their value; n = inactive; u = inconclusive; x = no result given.

SMILES	hcDAF-12 act	DAX1 inh	ssDAF12 agonist	Wnt act	hgDAF12 agonist	esBAF inh	hgDAF12 ag	LXRb DAF12 ctr
c1ccc(-n2nc3c(ccc4cnnc43)[nH]2)cc1	5.7	n	n	n	18.8	n	12.3	n
CCc1nc2ccc(C(=O)NCC3CCCCC3)cn2c1N(CCC(C)C)CCN(C)C	n	n	n	n	n	n	x	x
C[C@@H]1CN([C@@H](C)CO)C(=O)c2cc(NS(=O)(=O)c3ccc(Cl)cc3)ccc2O[C@@H]1CN(C)C(=O)Nc1ccc(C(F)(F)F)cc1	x	x	x	x	x	n	x	x
Cc1nnc(NC(=O)CSc2ccc(-c3ccc(Cl)cc3)nn2)s1	n	n	n	n	n	x	x	x
CCC(=O)Nc1ccc2c(c1)OC[C@H](C)N(C(=O)CC1CC1)C[C@H](C)[C@@H](OC)CN(C)C2=O	x	x	x	x	x	n	x	x
Cc1cccc(NC(=O)c2ccc3c(c2)OCCO3)c1	n	n	n	n	17	n	18	n
COC(=O)c1ccc(/C=C(\C#N)c2ccccn2)cc1	n	n	1.5	n	14.6	101.7	14.0	n
C[C@H](CO)N1C[C@H](C)[C@@H](CN(C)C(=O)C2CC2)Oc2cc(C#Cc3ccccn3)ccc2S1(=O)=O	x	x	x	x	x	n	x	x
Cc1ccccc1C(=O)O/N=C(\N)c1ccncc1	n	n	n	40	15	x	13	n
CC(=O)NC(=S)Nc1ccc(-c2nc3ccc(C)cc3s2)cc1	n	n	n	n	15	n	22	n
C[C@H](CO)N1C[C@H](C)[C@H](CN(C)S(=O)(=O)c2ccc(F)cc2)Oc2ccc(NC(=O)c3ccncc3)cc2CC1=O	x	x	x	x	x	n	x	x
Nc1cc(N)nc(SCc2ccccc2)n1	n	n	n	n	n	u	x	x
O=C1c2ccccc2C(=O)N1CCc1c[nH]c2ccccc12	n	3.6	n	n	19	x	13	n
CCc1ccccc1Nc1nc(N)nc(CSc2nnnn2C)n1	n	n	n	n	n	x	x	x
COc1ccccc1S(=O)(=O)N(C)C[C@@H]1Oc2cc(C#CCC(C)C)ccc2S(=O)(=O)N([C@@H](C)CO)C[C@H]1C	x	x	x	x	x	n	x	x
O=C(Nc1ccc(F)c(Cl)c1)c1nsc(Cl)c1Cl	n	n	n	n	13.5	59.7	15.8	n
O=c1cc(-c2ccccc2)oc2ccc(O)cc12	n	n	n	59.5	16.7	n	13.9	n
COc1ccc(-c2ccc3n(c2=O)C[C@H]2[C@H](CO)[C@@H](C(=O)N4CCOCC4)[C@@H]3N2C)cc1	x	x	x	x	x	n	x	x
CC(C)(C)C(=O)Nc1nc(-c2ccc3c(c2)OCO3)cs1	n	n	n	x	n	x	x	x
C[C@@H]1CN([C@@H](C)CO)C(=O)Cc2cc(NC(=O)Nc3ccc(F)cc3)ccc2O[C@@H]1CN(C)S(=O)(=O)c1cccs1	x	x	x	x	x	n	x	x
COc1ccc(S(=O)(=O)Nc2ccc3c(c2)C(=O)N([C@@H](C)CO)C[C@@H](C)[C@@H](CN(C)C(=O)NC(C)C)O3)cc1	x	x	x	x	x	n	x	x
CCc1ccc(-c2csc(NC(=O)Oc3ccccc3)n2)cc1	n	n	n	n	15	x	n	n
O=C(CC1CC1)Nc1ccc2c(c1)[C@H]1C[C@H](CC(=O)N3CCc4ccccc4C3)O[C@H](CO)[C@H]1O2	x	x	x	x	x	n	x	x
CCCCCCCCC(c1nc2ccccc2[nH]1)N1CCN=C(c2ccccc2)C1=O (stereo unspecified)	n	n	n	n	n	n	x	x
CCN(CC)c1ccc(C(=O)NN)cc1	n	n	n	n	n	x	x	x
SMILES	hcDAF-12 act	DAX1 inh	ssDAF12 agonist	Wnt act	hgDAF12 agonist	esBAF inh	hgDAF12 ag	LXRb DAF12 ctr
CC(Sc1nnc(COc2ccc(Cl)cc2)n1Cc1ccccc1)C(=O)O (stereo unspecified)	n	n	n	n	n	x	x	x
c1cnn2c(-c3ccc4c(c3)CCO4)cnc2c1	n	n	n	n	14.0	n	n	n
Cc1cccc(NC(=O)NN(C(=O)c2ccccc2Cl)C(C)(C)C)c1	n	n	n	x	13	x	n	n
COc1ccc(CN(C)C[C@@H]2Oc3ccc(NC(=O)NC(C)C)cc3CC(=O)N([C@@H](C)CO)C[C@H]2C)cc1	x	x	x	x	x	n	x	x
Cc1c(NC(=O)c2ccc(C(C)(C)C)cc2)cccc1[N+](=O)[O-]	n	n	n	n	14	x	n	n
CC(=NNc1ccc([N+](=O)[O-])cn1)c1ccccc1	n	n	n	n	13	88	16	n
O=C(CSCc1ccccc1)Nc1ccc(F)cc1F	n	n	n	n	n	n	x	x
CCCn1c(C)cc(C(=O)CN2C(=O)NC3(CCCCCC3)C2=O)c1C	n	n	n	n	16	54	n	n
C/C(=N\Nc1ccc([N+](=O)[O-])cc1)c1ccc(O)cc1	n	n	n	n	16	x	n	n
CCCNC(=O)N(C)C[C@@H]1Oc2cc(C#CC3CC3)ccc2S(=O)(=O)N([C@@H](C)CO)C[C@@H]1C	x	x	x	x	x	n	x	x
O=C(c1ccccc1)c1ccc2c(c1)OCCCO2	6.2	n	n	n	15	x	18	n
Cc1cc(OCC(=O)N2CCOCC2)ccc1[N+](=O)[O-]	n	n	n	n	15	n	n	n
COc1cc(/C=C2\SC(=S)N(Nc3ccccc3)C2=O)ccc1O	n	n	n	u	14.0	x	14.7	n
COc1ccccc1/C=N\N=C(\N)c1ccccn1	6.0	3.9	1.1	n	13.5	x	14.0	n
COc1cccc(C(=O)N/N=c2\sc3ccccc3n2C)c1	n	n	n	x	n	x	x	x
CCCc1cc(=O)oc2cc(C)cc(OCC(=O)Nc3ccccn3)c12	n	n	n	n	n	n	x	x
Cc1cccc(Nc2nc3c(s2)CCCC3)c1	n	n	n	65.4	18.4	x	16.4	n
CCCn1nnc(NC(=O)c2ccccc2Br)n1	n	n	n	n	n	n	x	x
Cc1c(/C(O)=C2/C(=O)C(=O)N(Cc3cccnc3)C2c2ccccn2)cnn1-c1ccccc1 (stereo unspecified)	n	n	n	n	n	x	x	x
O=C(C[C@H]1C[C@H]2c3cc(NC(=O)C4CCC4)ccc3O[C@H]2[C@@H](CO)O1)NCCN1CCCCC1	x	x	x	x	x	n	x	x
C[C@@H]1CN([C@H](C)CO)C(=O)Cc2cc(NS(=O)(=O)c3ccc(Cl)cc3)ccc2O[C@@H]1CN(C)C(=O)NC1CCCCC1	x	x	x	x	x	n	x	x
Cc1ccc2nc(NC(=O)CCn3cccc3)sc2c1	n	n	n	n	14.8	x	n	n
C[C@@H]1CCCCO[C@H](CN(C)S(=O)(=O)c2ccccc2)[C@@H](C)CN([C@@H](C)CO)C(=O)c2cc(NC(=O)NC3CCCCC3)ccc2O1	x	x	x	x	x	n	x	x
C[C@@H]1CN([C@H](C)CO)C(=O)c2cc(-c3cccc(C#N)c3)cnc2O[C@@H]1CN(C)C(=O)c1ccccn1	x	x	x	x	x	n	x	x
